Compound activity: PubChem, National Center for Advancing Translational Sciences (NCATS)
The list is not random: actives were taken first. Their share in the collection is about 2.2%.
TDP43 rescue: rescues yeast growth from TDP-43 toxicity | TDP-43 expressing yeast growth rescue, BacTiter-Glo, 24 h | Potency, µM (doses to about 46.1 µM), for inactives: at the highest dose growth rescue (activation), most hits filed as activators | 1.8% of 410,000 active | AID 652104; note: % of control where 0% means no effect; nearly all actives have a fitted effect of over 50% in size
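Readout is BacTiter-Glo luminescence of cell growth, so inhibitors register as activators. TDP-43-expressing yeast at OD600=0.02 in galactose medium, after raffinose pregrowth to mid-log, were incubated with compound for 24 hr at 30 deg C.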
Abeta rescue: restores growth of yeast expressing A-beta42 peptide | yeast expressing A-beta42, growth rescue, OD600, 48 h; response scale: 0% DMSO, 100% iron-clioquinol control | Potency, µM (series often up to 46.1 µM), actives largely listed as activators | 0.063% of 410,000 active | AID 1347071; note: nearly all actives have a fitted effect of over 55% in size
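Yeast growth medium received pinned compounds, then yeast cells expressing toxic A-beta were added; plates incubated at 30 C for 48 hr. Growth read as absorbance at 600 nm, normalized to DMSO and equimolar FeCl3 plus clioquinol controls.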
FUS yeast rescue: suppressors of FUS proteinopathy in yeast | AID 1347120 | 0.24% of 390,000 active | S. cerevisiae FUS-expressing, growth rescue, OD600, 24 h | Potency, µM (top dose mostly 76.6 µM), most hits filed as activators;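 note: plate controls were DMSO vehicle for no effect and reference control for full effect; nearly all actives have a fitted effect of over 55% in size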
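Restored growth of FUS-toxic S. cerevisiae, read as 600 nm absorbance after 24 h at 30C in galactose medium (starting OD 0.005). Controls CP55940 and DMSO.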
aSyn yeast inh: alpha-synuclein toxicity inhibition in yeast; Yeast expressing alpha-synuclein, growth rescue, BacTiter-Glo, 24 h; Potency, µM (doses to about 46.1 µM), for the others: top-dose growth rescue (activation), hits mostly activators; 0.14% of 370,000 active; note: % of control where 0% means no effect; nearly all actives have a fitted effect of over 65% in size
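Galactose-induced alpha-syn yeast (OD600=0.02, raffinose-pregrown) + pinned cpd, 24 hr, 30 deg C; growth by BacTiter-Glo luminescence. Growth restoration scores as activation.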
Mito fusion yeast: mitochondrial division inhibition or fusion activation; S. cerevisiae fusion-defective mutant growth rescue, CellTiterGlo 48 h; Potency, µM (series often up to 46.1 µM), for the others: at the top dose growth rescue (activation), most hits filed as activators; 0.23% of 320,000 active; AID 485298; note: % of control where 0% means no effect; nearly all actives have a fitted effect of over 45% in size
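Luminescent cell viability in 1536-well qHTS format served as the measure of rescued growth in ts fusion-mutant S. cerevisiae cultured on non-fermentable YPEG for 48 hours at 37C.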
Numbers without * were called inactive; i = inactive; ? = inconclusive; / = no result shown; [ ] = remark or other dose. Calls come from the whole dose curve; as a rule, active = well fitted curve in the direction sought with a large enough effect; inconclusive = small, poorly fitted or top-dose-only effect, or another doubt; inactive = no such curve, though single readings can be large; an effect the other way counts as inactive or inconclusive. Potency is the fitted concentration of half-maximal effect.

SMILES | TDP43 rescue | Abeta rescue | FUS yeast rescue | aSyn yeast inh | Mito fusion yeast
Cc1ccc(C(=O)c2oc3ccccc3c2NC(=O)c2cc(-c3ccccc3)on2)cc1F | 6.9% | i | i | / | /
Cc1ccc(S(=O)(=O)N2[C@@H](c3ccccc3F)C(C(=O)O)=CC[C@H]2c2ccc3c(c2)OCO3)cc1 | 24.8% | i | i | 1.4% | -5.1%
COc1ccc(/C=C\c2onc(C)c2S(=O)(=O)N2CCC(C(=O)Nc3cccc(C)c3C)CC2)cc1 | 14.2% | i | i | / | /
O=C(c1c(Cl)nc2sccn12)N1CCN(c2cccc(Cl)c2)CC1 | 14.1µM* | i | i | -1.4% | 2.0%
Cc1cc(NCCCCCCCNc2cc(C)nc3cc([N+](=O)[O-])ccc23)c2ccc([N+](=O)[O-])cc2n1 | 14.1µM* | i | / | 0.8% | /
CCS(=O)(=O)NCCc1csc2nc(-c3ccc(C)cc3)nn12 | 18.4% | i | i | / | /
Cc1cc(C)cc(NC(=O)C2CCN(S(=O)(=O)c3ccc4c(c3)oc(=O)n4C)CC2)c1 | 5.3% | i | i | / | /
COc1ccc(CCNC(=O)c2cc3ccccn3n2)cc1 | / | / | i | / | /
CC(=O)c1cccc(NC(=O)N(c2ccccc2)c2ccccc2)c1 | 15.8µM* | i | i | 11.7% | -6.6%
O=C(CC1NCCNC1=O)Nc1cccc(F)c1 (configuration not stated) | 14.7% | i | i | / | /
Cc1ccc(C2=CC(=O)C[C@H](c3ccc4c(c3)OCO4)C2)cc1 | 12.6µM* | i | i | 8.3% | 3.98µM*
Cc1ccc(Nc2ncccc2C(=O)NCc2cccs2)c(C)c1 | 11.2µM* | i | i | / | 4.2%
Cc1ccccc1CN1C[C@H]2CON(C)[C@H]2C[C@H]1c1cccc(Br)c1 | ? | i | i | 5.1% | /
NNC(=O)C1COc2cc3ccccc3cc2O1 (configuration not stated) | 24.1% | i | i | -1.2% | -7.6%
O=C1C2C(c3ccccc3)C=CC(c3ccccc3)C2C(=O)N1CCO (configuration not stated) | -2.5% | i | i | 23.3% | 8.3%
Cc1c(C2(O)CCCCC2)[nH]c2cc(C(F)(F)F)ccc12 | 6.31µM* | i | i | -15.9% | /
CN(C)S(=O)(=O)Oc1ccsc1C(=O)Nc1ccc(Cl)c(Cl)c1 | 22.4µM* | i | i | -3.1% | -0.9%
NNC(=O)c1ccc(COc2ccc3ccccc3c2)cc1 | 15.8µM* | i | i | -6.7% | -40.3%
COc1cccc(NC(=O)N2CCN(c3cccc(C)c3C)CC2)c1 | 12.6µM* | i | i | -0.2% | 23.4%
Cc1ccc([C@@H]2CC=C(C(=O)O)[C@H](c3ccc(F)cc3)N2S(=O)(=O)c2ccc(C)cc2)cc1 | -37.5% | i | i | 1.4% | 0.6%
Cc1ccc2c(c1)-c1ccccc1S(=O)(=O)N2 | ? | i | / | 12.6µM* | 15.8%
Cc1ccc(C(=O)NC(=S)NCc2ccccc2)cc1 | 15.8µM* | ? | i | -8.6% | -17.7%
CCOc1ccc(-n2ccnc2SCC(=O)Nc2cccc3ccccc23)cc1 | ? | i | i | / | /
CC(=O)N1CCN(/[N+]([O-])=N/Oc2ccc([N+](=O)[O-])cc2[N+](=O)[O-])CC1 | / | / | / | -53.3% | /
CCN(C(=O)Cn1c(C(=O)OC)cc2sccc21)c1cccc(C)c1 | 6.0% | i | i | / | /
SMILES | TDP43 rescue | Abeta rescue | FUS yeast rescue | aSyn yeast inh | Mito fusion yeast
Cc1ccc(S(=O)(=O)N2CCN(C(=O)CCN3C(=O)c4ccccc4C3=O)CC2)cc1C | 15.8µM* | i | i | 1.5% | -5.3%
Cc1ccc(-n2ncc(C(=O)N3CCN(c4cccc(C)c4C)CC3)c2C2CCNCC2)c(C)c1 | 17.4% | i | i | 1.1% | /
Cc1cccc(N2CCN(c3c4c(nc5nncn35)CCC4)CC2)c1C | ? | i | i | / | /
CCCCOc1ccc(C(=O)NC2CCCCN(CC)C2=O)cc1 (configuration not stated) | / | / | i | / | /
Cc1cc(C)nc(SCc2nnc(SCC(=O)Nc3c(C)cccc3C)o2)n1 | -4.2% | i | i | 1.6% | -2.9%
COc1ccc(-c2ccc(NS(=O)(=O)c3cc(C)c(C)cc3C)cc2)nn1 | 17.8µM* | i | ? | / | /
Cc1noc(C)c1-c1ccc(C(=O)NCc2cccs2)c2occc12 | 15.8µM* | i | i | -4.2% | /
c1ccc(Cn2c(SC3CCCCC3)nnc2-c2cccnc2)cc1 | / | / | i | / | /
COc1ccc(NC(=O)c2c(NC(=O)COc3ccc(Cl)cc3)sc3c2CCCCC3)cc1 | 8.91µM* | i | i | / | /
CC(=O)N1c2ccc(S(=O)(=O)N(C)CC(=O)NC(C)c3ccccc3)cc2CC1C (configuration not stated) | 5.0% | i | i | -13.5% | -7.4%
O=C(c1ccco1)N1CCN(C(=O)c2ccc(-c3ccccc3Cl)o2)CC1 | 14.1µM* | i | i | -2.9%[1.84 µM] | 23.5%
COC(=O)[C@@]1(Cc2ccc(F)cc2)[C@H]2c3cc(C(=O)N(C)C)n(CCc4c[nH]c5ccc(O)cc45)c3C[C@H]2CN1C(=O)c1ccccc1 | 28.0% | i | 15.8µM* | -1.0% | /
COc1ccc(C(=O)OCc2c(-c3cccc(OC)c3)ncc3ccccc23)cc1 | 19.2% | i | i | 0.6% | ?
COc1ccc(COc2cccc(C=O)c2)cc1 | ? | i | i | -24.1% | 1.6%
COc1ccc(CN(Cc2ccccc2)C(=O)Nc2ccccc2)cc1COc1ccc(NC(C)=O)cc1 | / | / | / | 1.8% | /
COC(=O)[C@]12C[C@H](CC(=O)N3CCCCC3)C(=O)N(Cc3ccccc3)C1=C[C@H](COCc1ccccc1)O[C@@H]2C | / | / | i | / | /
Cc1ccccc1Oc1ncnc2sccc12 | 11.2µM* | i | i | -15.5% | -2.2%
CCn1nc(-c2ccccc2)c(-c2ccccc2)c(C(=O)Nc2ccc(NC(C)=O)cc2)c1=O | 12.3% | i | i | / | /
CCCc1cc(C(=O)NNC(=S)Nc2cccc(C)c2)cs1 | 8.91µM* | i | / | -5.8% | ?
OCCCNc1nc(-c2ccc(Cl)cc2)nc2ccccc12 | 8.9% | i | i | -1.2% | 25.4%
CCOc1ccc(Cn2c(=O)sc3ccccc32)cc1OC | 12.6µM* | i | i | ? | 4.2%
C[C@@]12C(=O)Nc3ccc(F)cc3C(=O)N1[C@H]1c3ccccc3OC[C@@H]1[C@@H]2c1ccccc1 | 14.1µM* | i | ? | 7.4% | /
O=C(c1cccc(N2CCCC2=O)c1)N1CCN(c2ccccc2)CC1 | 8.6% | i | i | -4.2% | 1.7%
O=C(Cc1ccccc1)N(Cc1cccnc1)c1nc2c(F)cc(F)cc2s1 | 17.8µM* | i | i | / | /
CCOC(=O)c1sc(N2C(=O)C(O)=C(C(=O)c3ccco3)C2c2ccco2)nc1C (configuration not stated) | -14.7% | i | 28.2µM* | 5.6% | 7.4%
Cc1cccc(N2CCN(C(=O)c3noc4c3CCCCC4)CC2)c1C | 15.8µM* | i | i | / | /
